# D1 agonist: agonists of human D1 dopamine receptor | activation, % at 2 µM | HEK293 T-REx D1 cells, calcium flux, agonist mode | actives 1% (n = 360,000); further: 0% is about no effect
# Target sequence (P21728 whole entry, looked up): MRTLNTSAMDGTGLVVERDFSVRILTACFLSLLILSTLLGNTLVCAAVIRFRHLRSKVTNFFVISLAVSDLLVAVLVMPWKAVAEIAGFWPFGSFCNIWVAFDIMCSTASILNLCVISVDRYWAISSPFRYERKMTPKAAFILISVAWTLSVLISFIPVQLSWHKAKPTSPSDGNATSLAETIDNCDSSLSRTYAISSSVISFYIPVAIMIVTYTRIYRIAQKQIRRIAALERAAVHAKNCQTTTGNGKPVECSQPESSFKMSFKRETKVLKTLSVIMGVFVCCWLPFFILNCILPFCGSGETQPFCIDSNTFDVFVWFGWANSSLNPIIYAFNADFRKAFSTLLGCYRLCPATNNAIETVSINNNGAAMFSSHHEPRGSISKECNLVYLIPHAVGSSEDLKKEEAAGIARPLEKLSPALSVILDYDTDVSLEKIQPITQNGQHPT
#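 Inducible HEK293 T-REx D1 cells, force-coupled to calcium signalling, were plated at 4000 cells/well with tetracycline and held overnight at 30 C. After no-wash calcium dye loading, compound-evoked calcium rise over 180 s flagged agonists.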
# TRHR agonist: agonists of human TRH receptor; activation, % at 2 µM; actives 0.18% (n = 360,000); P34981; TRHR cells, calcium flux fluo-8, FDSS agonist mode; further: 0% is about no effect
#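 TRHR-expressing cells loaded with fluo-8 calcium dye; 23 nL library compound pin-transferred, kinetic FDSS fluorescence (Ex 480/Em 530) recorded about 180 s for agonist-induced calcium release, before a 10 nM TRH EC20 addition for potentiator mode.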
# D1 PAM: potentiators of human D1 dopamine receptor | P21728 | HEK293 TREx D1 cells, calcium flux, dopamine EC20 potentiation | potentiation, % at 10 µM | actives 0.036% (n = 360,000); in the data active means potentiation above about 30%; further: 0% is about no effect
# Glioma ERSR ind: induces the endoplasmic reticulum stress response in human glioma cells. Potency, µM, inactives show at the top dose activation, hits mostly activators. actives 0.02% (n = 420,000). U87-MG GRP78 promoter luciferase reporter, 16 h; active means well fitted activation curve with a large enough effect; further: potency means the concentration at half of the fitted maximal effect; series mostly up to about 76 µM; % of control where 0% means no effect; nearly all actives have a fitted effect of over 35% in size
#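 Stably transfected U87-MG human glioma cells carrying a GRP78-based luminescent sensor were seeded at 1000 cells/well, pin-dosed with compounds and incubated 16 h. Luciferase reagent was then added, and end-point luminescence was read after 10 min at room temperature.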
# D1 antag: antagonists of human D1 dopamine receptor; HEK293 TREx D1 cells, calcium flux, dopamine EC80; active compounds read low; activity change, negative = inhibition, % at 10 µM; actives 3.2% (n = 360,000); AID 504652; in the data active means activity change below about -30%; further: on the % scale 0 is the no-effect control and ±100 the full control effect
#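 Allosteric or orthosteric antagonism assessed as attenuation of the calcium response to EC80 dopamine, added 180 s after compound, in induced HEK293 Trex D1 cells loaded with no-wash calcium dye.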
# TRHR PAM: allosteric enhancers of human TRH receptor; TRHR cells, fluo-8 calcium fluorescence, EC20 TRH enhancement; actives 0.66% (n = 360,000); P34981; enhancement, % at 2 µM; in the data active means enhancement above about 30%; further: 0% is about no effect
#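 TRHR-expressing cells loaded with fluo-8 calcium dye were read kinetically (ex 480/em 530) during compound addition, then stimulated with an EC20 of TRH (10 nM final). Enhancement of the Gq-mediated intracellular calcium response was scored.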
# An asterisk follows results filed as active; nt = no result shown. Sampled rows, rich in hits. Any-hit rate of the full collection: about 4%. Unless noted, no stated cut-off is given here; in the data, active means activation above about 30%; inactive means the rest.
SMILES,D1 agonist,TRHR agonist,D1 PAM,Glioma ERSR ind,D1 antag,TRHR PAM
Cc1cc(C)n(-c2nc(NC(C)C)nc(NC(C)(C)C)n2)n1,nt,nt,nt,-2%,nt,nt
c1ccc(CC2CCN(c3ncnc4sccc34)CC2)cc1,38*,1,-8,4%,-29,-9
CCN(C(=O)Cn1nnc2sc(-c3ccccc3)cc2c1=O)c1cccc(C)c1,3,1,0,nt,8,-4
Cc1ccc(NC(=O)C2CCCN2S(=O)(=O)c2cccc3nsnc23)cc1Cl (stereo not given),2,0,0,-1%,-11,9
Cn1c(=O)oc2cc(S(=O)(=O)N3CCc4ccccc43)ccc21,38*,3,-6,-4%,5,-7
O=C(Nc1c2c(nc3ccccc13)CCCC2)c1ccccc1Cl,0,1,-8,-2%,7,-3
Cc1ccc(Cl)cc1N1CCN(C(=O)c2ccc(C)c(-n3c(C)nc4cccnc43)c2)CC1,69*,-1,3,-6%,-32*,0
Nc1c2c(nc3ccccc13)N(C1CCCCC1)CC2,-2,0,-9,-8%,-37*,-3
Cc1ccc(C)c(N2CCN(C(=O)c3cccc(-n4c(C)nc5cccnc54)c3)CC2)c1,15,2,-2,-7%,-21,-6
CC(=O)N(C)c1ccc(NC(=O)COc2ccc(Br)cc2C)cc1,17,0,-8,1%,-55*,0
CCOc1nc(C#N)nc(N(c2ccccc2)c2ccccc2)n1,nt,nt,nt,-4%,nt,nt
CC(C)(CO)Cc1cc(C(C)(C)C)c(O)c(C(C)(C)C)c1,71*,-1,-3,-3%,22,21
Cc1ccccc1OCC(=O)Nc1cc(C)c(O)c(-c2nc3ccccc3o2)c1,nt,nt,nt,-5%,nt,nt
CCCCN(C(=O)C1CC(=O)N(CCc2ccc(OC)c(OC)c2)C1)c1c(N)n(CCCC)c(=O)[nH]c1=O (stereo not given),2,0,6,0%,9,30*
O=S1(=O)CCOCCCN1Cc1ccc(F)cc1,nt,nt,nt,-2%,nt,nt
CCc1ccc(CN(Cc2cn[nH]c2-c2ccc(OC)cc2)C(=O)Nc2cc(Cl)ccc2OC)cc1,2,-1,4,-4%,-62*,2
CC(C)c1c(C(=O)N2CCN(CCO)CC2)cnn1-c1nccc(-c2cccs2)n1,nt,nt,nt,-5%,nt,nt
O=C(NC(NC(=S)Nc1ccc(F)c([N+](=O)[O-])c1)C(Cl)(Cl)Cl)C(c1ccccc1)c1ccccc1 (stereo not given),nt,nt,nt,-5%,nt,nt
CCOc1ccccc1NC(=O)COC(=O)CN(C)S(=O)(=O)c1ccc(C)cc1,25,0,-8,-5%,-45*,1
CSC1=NSC2=NC(=O)/C(=C/c3coc4ccc(O)cc4c3=O)C(=N)N12,168*,68*,3,6%,1,12
Cc1nnc(SCC2=C(C(=O)O)N3C(=O)C(NC(=O)c4cccc(F)c4F)C3SC2)s1 (stereo not given),2,2,-9,-1%,-73*,8
N#Cc1cc(C(=O)c2ccccc2O)cn(-c2nccs2)c1=O,553*,292*,18,1%,44,30*
COc1ccc(CC(=O)N2CCN=C2SC)cc1,3,1,nt,0%,-79*,1
Cc1ccc(NCc2cc3cc4c(cc3n(CC(=O)Nc3ccc(C)cc3)c2=O)OCCO4)cc1,19,16,1,4%,-6,-4
Cc1ccc(Nc2nccc(N(C)c3ccc4c(C)n(C)nc4c3)n2)cc1S(N)(=O)=O,nt,nt,nt,-3%,nt,nt
CC1CCN(c2nc(-c3ccccc3O)nc3ccccc23)CC1,3,0,-8,-1%,11,1
Cc1nc2sccn2c1CN1CCOc2ccc(CN3CCN(c4ccc(F)cc4)CC3)cc2C1,nt,nt,nt,-3%,nt,nt
COCCNC(=O)c1ccc(-n2c(-c3ccccc3)cc3c2CCCCC3)cc1,39*,0,-5,2%,-18,0
Cc1ccc(C(=O)NCC(=O)N2CCCC(C(F)(F)F)C2)s1 (stereo not given),-1,0,9,0%,22,12
COc1ccc(NC(=O)CCN2CCN(c3cccc(Cl)c3)CC2)cc1,36*,2,-2,nt,8,-3
